Screening results (PubChem BioAssay)
Tau FP inhib = tau fibrillization inhibition (FP) | P10636 | Potency, µM (highest dose often 57.7 µM), for the others: top-dose activity, negative = inhibition, actives largely listed as inhibitors | K18 P301L tau heparin fibrillization, Alexa594 FP, 6 h | actives 0.39% (n = 280,000) | AID 1468; further: potency means the concentration at half of the fitted maximal effect; nearly all actives have a fitted effect of over 55% in size
Target sequence (P10636 561-689 P618L limits assumed): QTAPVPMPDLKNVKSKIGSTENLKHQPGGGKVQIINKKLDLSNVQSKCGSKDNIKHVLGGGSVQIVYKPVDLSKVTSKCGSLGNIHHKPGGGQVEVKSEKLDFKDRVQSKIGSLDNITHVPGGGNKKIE
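FP of Alexa 594-tau after heparin (20 uM) induction. Substrate: human K18 P301L, 15 uM unlabeled, 0.24 uM labeled. Buffer 100 mM sodium acetate pH 7. 6 hr, 37 C.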
Tau fluor cs = counter-screen for tau fibril formation inhibitors | tau K18 P301L Alexa594 fluorescence, heparin fibrillization | Potency, µM (top dose mostly 57.7 µM), for the others: at the top dose activity change, negative = decrease | actives 0.93% (n = 280,000); further: potency means the concentration at half of the fitted maximal effect; nearly all actives have a fitted effect of over 55% in size
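Human K18 P301L tau (15 uM unlabeled plus 0.24 uM Alexa 594-labeled, final) in 100 mM sodium acetate pH 7 was mixed with compound and 20 uM heparin and incubated 6 hr at 37 C.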
Coupling enz = inhibits coupling enzyme system, counter-screen for aldolase hits. coupling enzyme system counterscreen, AmpLite Red fluorescence. activity change, negative = inhibition, % at 58.2 µM, hits read low. actives 0.67% (n = 290,000); in the data active means activity change below about -30%
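Counterscreen lacking aldolase: glyceraldehyde-3-phosphate coupling-enzyme reagent preincubated 10 min at RT with compound (at 57.5 uM final), then substrate/coupling system with AmpLite Red added; fluorescence read at 525/598 nm after 20 min RT.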
Tau fibril ThT = inhibitors of human tau fibril formation, thioflavin T binding; P10636; recombinant tau K18 P301L, heparin-induced fibrillization, ThT fluorescence; Potency, µM (top dose mostly 57.4 µM), without a hit: at the highest dose activity, negative = inhibition, usual class: inhibitors; actives 2.1% (n = 270,000); AID 1460; further: potency means the concentration at half of the fitted maximal effect; nearly all actives have a fitted effect of over 55% in size
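ThT emission at 510 nm, taken 1 hr after adding 30 uM dye, quantifies aggregates formed when 20 uM heparin acts on human tau K18 P301L for 6 hr at 37 C.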
USP1-UAF1 inh = blocks the human USP1/UAF1 deubiquitinase complex; O94782; recombinant USP1/UAF1, Ub-Rhodamine cleavage fluorescence; Potency, µM (top dose mostly 57.1 µM), without a hit: at the top dose activity change, negative = inhibition, actives largely listed as inhibitors; actives 0.23% (n = 390,000); AID 743255; further: potency means the concentration at half of the fitted maximal effect; nearly all actives have a fitted effect of over 60% in size
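USP1/UAF1 complex at 1 nM was preincubated with compound for 15 min at room temperature, then Ub-Rho substrate (150nM final) was added. Fluorescence (480/540 nm) was read kinetically, 6 reads every 60 seconds.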
The depositor's hits bear a star; ? = inconclusive; . = no result given; [ ] = dose if it differs, or a comment. Hits are enriched below; roughly 2.3% of the tested compounds scored in any of these assays. Unless noted, the call rests on the fitted dose curve; in most records, active means well fitted curve in the direction sought with a large enough effect; inconclusive means small, poorly fitted or top-dose-only effect, or another doubt; inactive means no such curve, though single readings can be large; an effect the other way counts as inactive or inconclusive. On the % scale 0 is the no-effect control and ±100 the full control effect.

SMILES | Tau FP inhib | Tau fluor cs | Coupling enz | Tau fibril ThT | USP1-UAF1 inh
COc1cccc(C2=NCCc3cc4c(cc32)OCO4)c1OC | -8% | 6% | -1 | 2% | 3%
CCCc1ccc(OC(=O)c2ccc(O)cc2Cl)cc1 | 28µM* | ? | 5 | ? | -14%
CN(Cc1ccccc1)S(=O)(=O)c1cccc2cccnc12 | -9% | -14% | -31* | -7% | -18%
CN(C)c1ccc(C(CNS(=O)(=O)c2ccc(F)cc2)c2c[nH]c3ccccc23)cc1 (configuration not stated) | 12% | 11µM*[quencher] | -8 | -11% | -10%
COc1ccc2c(c1)Sc1ccccc1N2 | -11% | 10µM*[quencher] | -3 | 10µM* | -10%
O=C1CC(=O)N(CCc2ccccc2)C(=O)N1CCc1ccccc1 | ? | -26% | -1 | 28µM* | -19%
O=C(Nc1cccc2ccccc12)N1CC=C(c2ccccc2)CC1 | -8% | -15% | -1 | -21% | -20%
N#CC1=C(N)C(C#N)(C#N)C(c2ccc[nH]2)C2CCCC=C12 (configuration not stated) | ? | ? | -17 | 14µM* | -25%
COc1ccc2sc(/C=C/c3ccccc3O)[n+](C)c2c1 | 12% | 16µM*[fluorescent] | 0 | ? | ?
O=C(Nc1cccs1)Nc1cc(C(F)(F)F)ccc1Cl | -3% | 6.3µM*[quencher] | . | -14% | -26%
Cc1ccc2oc(C(=O)Nc3ccc(S(=O)(=O)Nc4ncccn4)cc3)cc(=O)c2c1 | -17% | -17% | . | -12% | -16%
Nc1nn(-c2ccccc2)c(N)c1N=Nc1cccc(F)c1 | 3% | -21% | 0 | 10µM* | -25%
CCOc1ccc(NC(=O)CSc2nc3nc(C)c(Cc4ccccc4)c(C)n3n2)cc1 | 7% | -24% | . | ? | ?
CCn1cc(C(=O)NC(C)c2ccccc2)c(=O)c2cc(S(=O)(=O)N3CCc4ccccc4C3)ccc21 (configuration not stated) | -5% | -15% | . | 6% | -18%
Oc1ccc(C=Nc2ccc(N3CCOCC3)cc2)c(O)c1 | ? | ? | -13 | 16µM* | -12%
Cc1ccc(/C=N/NC(=O)c2cc(-c3ccncc3)nc3ccccc23)o1 | . | . | 0 | . | -10%
CCOc1ccc(-n2cc(C(=O)Nc3ccccc3OCC)c3cc(OC)c(OC)cc3c2=O)cc1 | -13% | -17% | . | -11% | -14%
Cc1ccccc1CN1c2ccccc2-c2nc(SCC(=O)c3ccccc3)ncc2S1(=O)=O | -11% | -17% | . | 0% | ?
O=C1C=C(NC2=CC3OC(c4ccccc4)OCC3OC2=O)CCC1 (configuration not stated) | ? | -10% | 1 | 28µM* | -24%
CCCCS(=O)(=O)Nc1ccc(C)cn1 | -17% | -16% | -51* | ? | -24%
COc1cccc(C2=Nn3c(nnc3-c3ccccc3C)SC2)c1 | . | . | -32* | . | .
COc1cc(NC(=O)N2CCC3(CC2)Nc2cc(F)ccc2-n2cccc23)cc(OC)c1OC | ? | 13µM*[quencher] | . | -11% | -9%
NS(=O)(=O)c1ccc(N/N=C/c2cn(-c3ccccc3)nc2-c2cccs2)c([N+](=O)[O-])c1 | 16% | ? | -1 | 2.5µM* | -4%
O=C(Nc1nc2c(s1)CCCC2)c1ccc(Br)s1 | -6% | ? | -7 | ? | -9%
CCOC(=O)C1=C(C)OC(N)=C(C#N)C1c1ccc(C)o1 (configuration not stated) | -2% | -9% | 0 | -12% | 1%
SMILES | Tau FP inhib | Tau fluor cs | Coupling enz | Tau fibril ThT | USP1-UAF1 inh
Cc1ccc(S(=O)(=O)c2nnn3c2nc(N(C)Cc2ccccc2)c2cc(Cl)ccc23)cc1C | -5% | -8% | . | -4% | 1%
CSc1ccc(/C=N/NC(=O)CNc2ccc3ccccc3c2)cc1 | -3% | 14µM*[quencher] | -1 | 5µM* | -5%
CC1=C(C(=O)Nc2ccccc2)C(c2cccs2)n2nc(SCc3ccccc3)nc2N1 (configuration not stated) | -14% | -3% | . | 2% | -22%
COc1cc(-c2cc(OC)c3c(C)oc(C)c3c(=O)c2)ccc1OC(=O)c1ccccc1Cl | 0% | -11% | . | ? | ?
C=CCN(C(C(=O)OC)C(C)C)S(=O)(=O)CCl (configuration not stated) | . | . | 1 | . | .
CCOC(=O)C1=C(C)NC2=C(C(=O)c3ccccc32)C1c1cccc2ccccc12 (configuration not stated) | 13% | 14µM*[quencher] | -3 | ? | -19%
CCc1ccccc1S(=O)(=O)Cc1ccc(C(=O)NCCc2ccc(C)cc2)o1 | 7% | -21% | . | ? | -14%
CC(C)(C)C(=O)[C@@H]1[C@@H]2C(=O)N(C3CCCCC3)C(=O)[C@@H]2[C@H]2c3ccccc3C=CN12 | ? | ? | -24 | 32µM* | 25µM*
COc1cc(OC)c([N+](=O)[O-])cc1/C=N/NC(=O)c1ccncc1 | ? | ? | -42* | 25µM* | ?
O=C(O)C(=O)/C(=C\c1ccc([N+](=O)[O-])cc1)c1ccc2ccccc2n1 | 2% | -24% | 4 | 16µM* | -7%
CCOC(=O)c1sc(N(Cc2ccccc2)C(=O)COC(=O)c2ccccc2O)nc1C | -7% | -21% | -2 | -13% | -15%
CCn1c2ccccc2c2nnc(NN)nc21 | ? | -11% | -8 | 14µM* | ?
CCC1CN(C(=O)N2CCC(C(=O)N3CCN(c4cccc(C)c4C)CC3)CC2)c2ccccc2O1 (configuration not stated) | 7% | 5µM*[quencher] | . | -18% | -9%
O=C(CSCc1ccc(Cl)cc1)N/N=C/c1ccccc1 | -9% | ? | -37* | -11% | -4%
COc1cc(/C=C/C(=O)c2c(O)ccc3c(C)cc(=O)oc23)ccc1O | -3% | -21% | 3 | 16µM* | -12%
Cc1cc(C=C2C(=O)c3ccccc3C2=O)c(C)n1-c1cccc(C(=O)O)c1 | -5% | -21% | -18 | 16µM* | -30%
